In PubChem BioAssay AID796 (Columbia University Molecular Screening Center, 2007):
Screen size: about 94,000 compounds; about 410 (0.44%) were called active. For the sample, actives were picked, then their nearest neighbours and some compounds at random. A number with no mark means an inactive call.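 Rule for the calls: active = inhibition above about 30% together with a positive call from visual inspection of the well image (limit read from the data); inconclusive = inhibition above a set limit but visual check negative; inactive = inhibition not above a set limit, visual check negative.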

assay: inhibitors of IL-1B driven NFkB p65 nuclear import, primary screen, imaging, HUVEC, IL-1B stimulus, high-content imaging (AID 796); conditions: HUVEC IL-1B NFkB p65 nuclear translocation imaging; at 2 µM; stronger effect = higher value;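 note: nuclear over cytoplasmic p65 intensity ratio measured by imaging; 0% = IL-1B stimulated DMSO wells and 100% = unstimulated DMSO wells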

Q: For `CC(C)NC(=O)C(=O)N/N=C/c1ccco1`, which inhibition is on record?
A: Its inhibition is -6.9%.

Q: Which inhibition does the source give for `Cc1ccc(C(=O)/C=C/c2c(C)nn(-c3ccccc3)c2Cl)cc1` here?
A: The inhibition was 15.3%.

Q: Which inhibition does the source give for `O=C(NCc1ccccc1Cl)c1csc2c1CCCCC2` here?
A: The inhibition was 6.8%.

Q: With `N#C/C(=C/c1ccc(Cl)cc1)NC(=O)c1ccccc1` as the compound, how does the inhibition read?
A: The inhibition was 0.7%.

Q: Which inhibition does the source give for `O=S1(=O)C=C(SCCN2CCCC2)c2ccccc21` here?
A: The inhibition was -1.4%.

Q: Which inhibition does the source give for `CC1(C)CC(=O)C=C(NCCCNC2CCCCC2)C1` here?
A: Its inhibition is 0%.

Q: For `CCOc1ccc(NC(=O)C2CCCN(C(=O)Nc3ccccc3)C2)cc1` (configuration not stated), which inhibition is on record?
A: Its inhibition is 5.5%.

Q: For `C=CCn1c(COc2ccccc2C)nnc1SCC(=O)O`, which inhibition is on record?
A: The inhibition was -19.2%.

Q: With `C=CCn1c(COc2ccccc2)nnc1SCC(=O)NCC(=O)OCC` as the compound, how does the inhibition read?
A: Its inhibition is -6.1%.

Q: Which inhibition does the source give for `COC(=O)c1c(-c2cccs2)csc1NC(=O)CSc1ncnc2sc(C)c(C)c12` here?
A: The inhibition was -10.3%.

Q: Which inhibition does the source give for `O=S(=O)(c1cnccc1N1CCN(/N=C/c2ccc(Br)cc2)CC1)N1CCCCC1` here?
A: The inhibition was -15.8%.

Q: Which inhibition does the source give for `COc1ccc(C(=O)NN(C)c2nc(-c3ccccc3)cc(C)c2S(C)(=O)=O)cc1` here?
A: Its inhibition is -10.1%.

Q: Which inhibition does the source give for `CCc1ccccc1NC(=O)CSc1nnc([C@@H](NC(=O)OC(C)(C)C)C(C)C)o1` here?
A: Its inhibition is 0.3%.

Q: With `CCOc1ccccc1NC(=O)C1CCCN(C(=O)Nc2ccccc2)C1` (configuration not stated) as the compound, how does the inhibition read?
A: The inhibition was 40.5% (active).

Q: Which inhibition does the source give for `CCCc1ccc(-c2c(C)sc(NC(=O)c3ccnn3C)c2C#N)cc1` here?
A: The inhibition was 3.3%.

Q: Which inhibition does the source give for `Nc1nc(Br)c2ccccc2c1-c1ccc(F)cc1` here?
A: Its inhibition is -12.8%.

Q: For `Cc1ccc(NC(=S)Nc2ncccc2C)c(C)c1`, which inhibition is on record?
A: The inhibition was 8.4%.

Q: For `O=C1NC(c2cc3c(cc2Cl)OCO3)Oc2ccccc21` (configuration not stated), which inhibition is on record?
A: The inhibition was -2.5%.

Q: For `Cc1cc(=O)[nH]c(SCc2cccc(F)c2)n1`, which inhibition is on record?
A: Its inhibition is -8.1%.

Q: Which inhibition does the source give for `Cc1cc(C)c2nc(NC(=O)c3ccc4c(c3)OCO4)sc2c1` here?
A: Its inhibition is 9%.

Q: Which inhibition does the source give for `CCOC(=O)CNC(=O)CSc1nc2cccnc2n1CC` here?
A: Its inhibition is -2.1%.

Q: For `CC(C)C(=O)NC(=S)Nc1ccccc1F`, which inhibition is on record?
A: The inhibition was 1.1%.

Q: Which inhibition does the source give for `Cn1cnc([N+](=O)[O-])c1Sc1ccccc1` here?
A: Its inhibition is 7%.

Q: For `CC1CCCCC1NC(=O)C1CCCN1S(=O)(=O)c1cccc2nsnc12` (configuration not stated), which inhibition is on record?
A: Its inhibition is -27%.

Q: For `CCOC(=O)/C(C#N)=C\c1c(C)cc(C)c(COC(C)=O)c1C`, which inhibition is on record?
A: The inhibition was 8.2%.

Q: With `Cc1cccc(NC(=O)CSc2nnc(CCCCCNC(=O)OC(C)(C)C)o2)c1C` as the compound, how does the inhibition read?
A: The inhibition was 55.4% (active).

Q: For `O=C(CSc1nnc(Cn2cnc3ccccc32)o1)c1ccccc1`, which inhibition is on record?
A: Its inhibition is 98.8% (active).
